# This is a sample that favours compounds with a hit; in the whole collection about 1% have one here.
# LANA DNA inh: KSHV C-LANA DNA binding inhibition; MBP-C-LANA/FAM-LBS DNA binding, fluorescence polarization; inhibition, % at 9 µM; hit rate 0.078% among 340,000; AID 504423;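 active = highest replicate inhibition at or above 60% at 9 µM, even if other replicates fall short; inactive = all replicates below 60% inhibition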;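 also: 0% = neutral control wells and 100% = 4 µM acridine orange control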
# RTF Ca sens inh: cardiac RTF calcium desensitization. P19429+P45379. IANBD-labeled cardiac RTF, Ca2+ fluorescence. inhibition, % at 7.15 µM. hit rate 0.12% among 340,000. AID 493244;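 active = inhibition above the mean inhibition of all tested compounds plus 3 SD, cut at about 17% in these data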;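 also: assay run at fixed EC70 calcium of 1.6 mM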
# Keap1-Nrf2 PPI: disrupts human Keap1 binding to Nrf2 peptide; hit rate 0.15% among 340,000; inhibition, % at 9.4 µM; Keap1 Kelch-Nrf2 peptide fluorescence polarization, 1536-well; Q14145; in the data active = inhibition above about 12%; inconclusive = no clear call, values can overlap the other calls; inactive = below about 7.3%;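 also: human Keap1 Kelch domain with fluorescein labeled Nrf2 9mer peptide probe; 0% = neutral control wells and 100% = peptide positive control; higher means more block of Keap1 binding to Nrf2 peptide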
# Target sequence (Q14145 whole entry, looked up, the tested form may be a part): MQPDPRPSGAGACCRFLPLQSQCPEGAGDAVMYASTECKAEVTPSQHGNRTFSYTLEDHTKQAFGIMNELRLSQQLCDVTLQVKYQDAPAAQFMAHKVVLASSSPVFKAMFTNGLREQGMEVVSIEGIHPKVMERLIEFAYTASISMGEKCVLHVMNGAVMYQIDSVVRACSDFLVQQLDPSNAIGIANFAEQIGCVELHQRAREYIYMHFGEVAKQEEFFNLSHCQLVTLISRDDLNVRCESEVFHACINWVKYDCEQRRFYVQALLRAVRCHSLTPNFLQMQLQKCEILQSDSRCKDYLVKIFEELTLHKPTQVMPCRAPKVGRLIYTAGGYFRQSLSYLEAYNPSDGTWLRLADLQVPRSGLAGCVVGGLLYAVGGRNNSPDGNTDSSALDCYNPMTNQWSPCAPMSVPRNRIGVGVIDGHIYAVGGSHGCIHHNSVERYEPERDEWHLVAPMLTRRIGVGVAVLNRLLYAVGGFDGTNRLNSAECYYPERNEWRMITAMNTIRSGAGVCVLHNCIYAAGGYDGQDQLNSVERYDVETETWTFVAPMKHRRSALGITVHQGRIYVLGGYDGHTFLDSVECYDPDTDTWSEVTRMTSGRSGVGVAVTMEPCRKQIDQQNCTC
# LANA-H2B inh: blocks KSHV LANA binding to histone H2A/H2B | Q9QR71 | cell-free LANA-H2A/H2B peptide, fluorescence polarization | inhibition, % (concentration not given with the values) | hit rate 0.6% among 320,000; in the data active = inhibition mostly above about 10%, no sharp cut-off; inactive = mostly below about 6.7%
# RTF Ca sens act: increases calcium sensitivity of human cardiac regulated thin filaments. P19429+P45379. IANBD-labeled TnC RTF fluorescence at EC20 calcium; 0% EC20 calcium, 100% full calcium. activation, % at 7.2 µM. hit rate 0.24% among 340,000;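 active = activation above the mean over all tested compounds plus 3 SD, cut at about 30% in these data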;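 also: rise in fluorescence read as greater calcium sensitivity of cardiac thin filaments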
# Starred values were filed as active, the others as inactive; ? = inconclusive; nt = no result shown; + = active, no number; ! = not confirmed by another sample.
SMILES,LANA DNA inh,RTF Ca sens inh,Keap1-Nrf2 PPI,LANA-H2B inh,RTF Ca sens act
O=C1CC2(CCN(C(=O)c3cccc(Br)c3)CC2)Oc2ccccc21,-3,4,-2,19*,7
Cc1c(C)c2ccc(OCC(=O)N(C)C)c(C)c2oc1=O,1,1,0,1,-4
Cc1ccc(CC(=O)Nc2nc3ccccc3s2)cc1,-4,3,3,24*,-1
CCN(CC)CCCNc1ccc2ncn3c4ccc(O)cc4c(=O)c1c23,147*,-340,108*,nt,292*
COc1ccc(C=NN=C2c3ccccc3-c3ccccc32)cc1OC,-12,-5,-4,nt,2
O=C(Cn1nc(Cc2cccnc2)c2ccccc2c1=O)Nc1ccccc1F,-2,1,0,16*,3
CCN(CC)CCN(C(=O)c1ccc(S(=O)(=O)N(C)C2CCCCC2)cc1)c1nc2ccc(OC)cc2s1,0,-3,1,108*,1
COc1ccc(Cl)cc1C(=O)NNC(=O)c1cccc([N+](=O)[O-])c1,1,-1,-2,156*,-2
CCN(Cc1ccncc1)Cc1nc(-c2ccc(C(=O)OC)cc2)no1,-1,-2,-2,9.6*,2
CC(NC1CCCCC1)C(=O)NN=C(c1ccccc1)c1ccccc1 (stereo not given),-3,-2,3,130*,1
NC(=O)NC(CC(=O)NCCc1ccccn1)c1ccccc1Cl (stereo not given),2,-3,-2,15*,-3
O=C(c1ccc(CS(=O)c2cccc(Cl)c2)o1)N1CCN(c2ccccn2)CC1 (stereo not given),2,-1,3,-6,2
COc1ccc(-n2c(O)c(/C=N/NS(=O)(=O)c3cccc([N+](=O)[O-])c3)c3ccccc3c2=O)cc1OC,-59,-43,-218,-10,33*
Cn1c(NCc2cccs2)nc2ccccc21,-1,-3,8,22*,5
CCCc1cc(=O)[nH]c(SCC(=O)NCC2COc3ccccc3O2)n1 (stereo not given),1,4,5,nt,0
CSc1nccc(Oc2cncc(Cl)c2)n1,3,-5,-5,11*,-1
CCOc1ccc2[nH]c(=O)c(CN(CCOC)C(=O)N3CCOCC3)cc2c1,-2,-8,-2,2,8
C=CCN(CC=C)C(=O)C1CCN(S(=O)(=O)c2ccc(-n3cnnn3)cc2)CC1,-1,-9,-1,-2,-4
C=CCN(CC=C)CCOc1cccc(Oc2ccccc2)c1,-2,-9,4,-4,-5
CCOC(=O)c1c(-c2ccccc2)oc2cc(CN(C)C)c(O)c(CN(C)C)c12,2,-21,4,49*,6
c1ccc(CN=C(NCc2ccccc2)NCc2ccccc2)cc1,-1,-9,-1,nt,-9
c1ccc(-c2ccccc2OCCCN2CCCCCC2)cc1,-2,2,-3,84*,-2
Cc1ccc2c(c1)N(C(C)C(=O)NCc1ccccn1)C(=O)CO2 (stereo not given),0,5,0,1,0
CCOC(=O)C1=C[C@]2(CC)CCCN3CCc4c(n1c1ccccc41)[C@@H]32,0,-1,-4,19*!,1
Cc1noc(C)c1S(=O)(=O)N1CCN(c2ccccc2)CC1,1,0,1,-4,-1
SMILES,LANA DNA inh,RTF Ca sens inh,Keap1-Nrf2 PPI,LANA-H2B inh,RTF Ca sens act
O=C(O)C1CC2CCC1CC2 (stereo not given),-5,-1,1,nt,-1
O=C(O)CCCNc1cc(N2CCC3(CC2)OCCO3)c2noc3c2c1C(=O)c1ccccc1-3,nt,nt,nt,38*,nt
O=C(C1CC12CCCC2)N1CCC(CO)(Cc2ccccc2Cl)CC1 (stereo not given),1,9,-1,19*,-6
CC(=O)C[C@@H](O)CC(=O)[C@H]1OC(=O)CCCCCc2ccccc21,-1,-10,1,1,3
COc1ccc(NC(=O)CCc2ccccc2)cc1NC(=O)c1ccco1,-1,-3,-3,28*,-2
O=C(CSc1nnc(-c2ccncc2)n1-c1ccccc1Cl)Nc1ccc(C(=O)O)cc1,0,-4,-4,48*,0
O=C(O)c1ccc(O)cc1O,0,-8,-1,28*,-1
CC(C)CNC(=S)N1CCC(Cc2ccccc2)CC1,1,-3,0,0,-2
O=C(O)c1ccc(-n2cccc2/C=C2/NC(=O)N(c3cccc(Cl)c3)C2=O)cc1,52,-1,-1,nt,-5
Cc1ccc(C)c(OCCC(=O)OCC(=O)NCCc2ccc(S(N)(=O)=O)cc2)c1,2,-10,-4,2,2
O=C(CCNS(=O)(=O)c1ccccc1)NNC(=O)c1cccc(Cl)c1,0,5,4,1,-4
COc1ccccc1CNC(=O)COC(=O)/C=C/c1cccs1,1,-18,3,-1,2
CCC1([N+](=O)[O-])COC(c2ccc(Cl)cc2)OC1 (stereo not given),2,-3,-2,nt,8
Cc1nnc(NC(=O)C2CC(=O)N(c3ccc4c(c3)OCCO4)C2)s1 (stereo not given),0,2,1,21*,1
Cc1nc(-c2ccc(S(=O)(=O)N3CCN(C4c5ccccc5-c5ccccc54)CC3)s2)cs1,1,2,-2,0,12
CCOc1ccccc1N,-2,-1,4,23*,-7
Cc1nc2nc[nH]n2c(=O)c1CCOC(=O)c1c(F)cccc1F,-2,-13,1,-1,4
COc1ccc(OCC(=O)NNC(=O)C(=O)Nc2ccccc2)cc1,-2,-9,-5,-3,1
CCCCN(C)C(=O)C1CCCN(S(=O)(=O)c2ccc3c(c2)oc(=O)n3C)C1 (stereo not given),0,1,2,0,-5
Cc1ccc(NC2=C([N+](=O)[O-])CS(=O)(=O)C2)cc1,0,-1,-3,28*,0
O=C(N/N=C/c1cccs1)c1cc(-c2cccc3ccccc23)n[nH]1,0,-17,-1,17*,-4
O=C(NCc1nnnn1-c1ccc(F)c(F)c1)c1ccc(S(=O)(=O)N2CCOCC2)cc1,2,-5,-2,5,5
COc1ccc(NC(=O)C2CCCN(c3nn4c(=O)cc(C)nc4s3)C2)c(OC)c1 (stereo not given),-2,-9,-6,11*,-2
O=C(NC1CCSc2ccccc21)c1ccc(Cl)c(S(=O)(=O)N2CCOCC2)c1 (stereo not given),0,-2,-4,-1,-1
CCCn1c(-c2ccccc2)nc2c(=O)n(C)c(=O)[nH]c21,-1,-7,-1,2,-3
